MARV entry inh = qHTS for inhibitors of binding or entry into cells for Marburg Virus; Marburg virus pseudotyped entry inhibition, cell reporter; Potency, µM (highest dose often 37.8 µM), actives largely listed as inhibitors; actives 1.8% (n = 300,000); AID 540276, 2011; calls by dose curve; tested in HEK293 cells
Lassa entry inh = qHTS for Inhibitors of binding or entry into cells for Lassa Virus | Lassa virus pseudotype entry inhibition, cell reporter | Potency, µM (titrated, usually from 37.9 µM), hits mostly inhibitors | actives 1.2% (n = 300,000) | AID 540256, 2011; calls by dose curve; tested in HEK293 cells; note: nearly all actives have a fitted effect of over 50% in size
VACV mCherry inh = qHTS for Stage-Specific Inhibitors of Vaccinia Orthopoxvirus: mCherry Reporter Primary qHTS; AID 720579, 2013; Vaccinia virus mCherry reporter infection, fluorescence; actives 0.63% (n = 310,000); Potency, µM (series often up to 36.5 µM), actives largely listed as inhibitors; calls by dose curve; tested in A549 cells; note: nearly all actives have a fitted effect of over 35% in size
VACV Venus inh = qHTS for Stage-Specific Inhibitors of Vaccinia Orthopoxvirus: Venus Reporter Primary qHTS. actives 0.46% (n = 330,000). Potency, µM (titrated, usually from 36.5 µM), usual class: inhibitors. Vaccinia virus Venus reporter expression, fluorescence; calls by dose curve; tested in A549 cells; note: nearly all actives have a fitted effect of over 30% in size
Cycloheximide cs = Cycloheximide Counterscreen for Small Molecule Inhibitors of Shiga Toxin; cell reporter, cycloheximide protein synthesis inhibition counterscreen; max response, %; actives 12% (n = 300,000); AID 2314, 2010; in the data active = max response mostly above about 13%, no sharp cut-off; inactive = mostly below about 14%; note: read at 38.3 µM for the half of the compounds with a filed dose
Shiga toxin inh = A qHTS for Small Molecule Inhibitors of Shiga Toxin; inhibition, % at 38.7 µM; AID 2315, 2010; Vero cells, Shiga toxin protein synthesis inhibition reporter; actives 9.2% (n = 290,000); in the data active = inhibition mostly above about 28%, no sharp cut-off; inactive = mostly below about 43%
Numbers stand for hits; - = inactive; ? = inconclusive; . = no result given. Many of the other results were omitted from the sample, so hits are more common in it than they were.

SMILES	MARV entry inh	Lassa entry inh	VACV mCherry inh	VACV Venus inh	Cycloheximide cs	Shiga toxin inh
CCOc1ccc2nc(NS(=O)(=O)c3ccc(NC(C)=O)cc3)sc2c1	-	-	-	-	-	-
CN(C)S(=O)(=O)N1CCc2ccc(NC(=O)c3ccc(C(F)(F)F)cc3)cc2C1	.	.	.	.	27	.
O=C(NCc1ccc2c(c1)OCO2)NC12CC3CC(CC(C3)C1)C2	-	?	-	-	-	-
Cc1cc(OCC(=O)N(Cc2ccc(N(C)C)cc2)Cc2ccco2)cc(C)c1Cl	-	-	-	-	.	.
O=c1[nH]n(-c2ccc(F)cc2)c2ncccc12	-	-	.	.	-	-
COc1ccc(NC(=O)CN(C)CC(=O)NCCc2ccc(F)cc2)cc1	-	?	-	-	.	.
CCOC(=O)c1cccc(NC(=O)c2cncc(Br)c2)c1	-	-	-	-	41	46
Cc1cccc(NC(=O)C(=O)NCc2ccccn2)c1	-	?	-	-	59	168
COc1cc(OC)c(C(=O)C=Cc2ccc(OC)c(OC)c2)c(OC)c1	?	?	10µM	?	.	.
Cc1cc(C)n2cc(CSc3nnc(SCc4cn5c(C)cc(C)nc5n4)s3)nc2n1	.	.	.	.	-	-
COc1cccc(N2CN(C3CCCCC3)CNC2=S)c1	-	-	-	-	-	-
COc1ccc(NC(=O)c2ccccc2NC(=O)COc2ccccc2)cc1	-	-	-	-	-	-
O=C(CCNc1ccc(F)cc1)c1ccco1	-	-	.	-	52.2	90.1
CCOC(=O)c1sc(NC(=S)NC(=O)c2cccc(OC)c2)nc1C	-	-	-	-	-	-
CCCc1cc(C(=O)Cc2ccccn2)c(O)cc1O	.	.	.	.	-	-
CCC(CC)C(=O)Nc1nc(-c2ccc3c(c2)CCN3C(=O)C2CC2)c(C)s1	?	11.2µM	.	-	-	-
COc1ccc(Cl)cc1NC(=O)CN(C)Cc1cccs1	?	-	-	-	-	-
COc1ccc(/C=N/N2C(C)CCCC2C)cc1OC (configuration not stated)	?	-	-	-	-	-
Cc1cc(NC(=O)c2sc3ccccc3c2O)no1	.	.	.	.	62.1	82.2
CN(C)c1ccc(/C=C/c2nc3ccccc3s2)cc1	2µM	2.2µM	-	-	-	-
O=c1[nH]c2ccc(S(=O)(=O)N3CCN(S(=O)(=O)c4c(F)cccc4F)CC3)cc2[nH]c1=O	.	.	.	.	-	-
CCn1c(=N)n(CC(=O)c2ccco2)c2ccccc21	?	-	.	.	-	-
C=CCNc1nc(-c2sc(NC(=O)CC)nc2C)cs1	?	?	?	-	35.9	95.8
O=C(O)c1cc2ccccc2oc1=O	.	.	-	-	42.8	58.2
CC(C)(C)CC(=O)NCC(c1ccc2c(c1)OCO2)N1CCN(c2ccccc2)CC1 (configuration not stated)	.	-	-	-	.	.
SMILES	MARV entry inh	Lassa entry inh	VACV mCherry inh	VACV Venus inh	Cycloheximide cs	Shiga toxin inh
O=C(Nc1ccccn1)c1ccc2c(c1)OCO2	?	-	-	-	36	44
COC(=O)C(CCSC)NC(=O)c1c(C)oc2ncn(CC(C)C)c(=O)c12 (configuration not stated)	.	-	-	-	.	.
CC(=O)c1ccc(N2Cc3ccccc3C2=NC(=O)c2cccs2)cc1	?	7.9µM	-	-	26	60
C/C(=N\NC(=S)NC1CCCCC1)c1ccccc1	-	-	-	-	12	-
Cc1ccc(N(C(=O)CNC(=O)c2ccco2)C(C(=O)NC2CCCC2)c2ccncc2)c(C)c1 (configuration not stated)	-	-	-	-	-	-
COc1cccc(C(C)N(C)Cc2nc(COc3ccccc3)no2)c1 (configuration not stated)	.	.	.	.	-	-
Cn1ccnc1C1CCCCN1C(=O)CN1Cc2ccccc2OC(c2ccccc2F)C1 (configuration not stated)	.	.	-	-	.	.
O=C(CCc1ccccc1)NCc1ccc2c(c1)CCN2C(=O)c1ccc(Cl)cc1	.	-	-	-	.	.
CC(C)(Oc1ccc(Br)cc1)C(=O)Nc1cc(-c2nc3ccccc3[nH]2)ccc1Cl	?	-	-	-	.	.
CC1CCc2nc(NC(=O)C3CC3)sc2C1 (configuration not stated)	?	-	.	-	50.6	82.5
Cc1ccc(-n2nnc3c(=O)n(Cc4ccccc4C)cnc32)cc1	.	.	-	-	-	-
CC(OC(=O)c1ccco1)C(=O)Nc1nc(-c2ccccc2)cs1 (configuration not stated)	11µM	10µM	-	-	.	.
CC(=O)N(C)c1ccc(NC(=O)Nc2ccc(C)c(C)c2)cc1	?	-	-	-	12	-
Cc1cccnc1NC(=O)c1ccc2nc(N)sc2c1	?	-	.	-	27.7	72.5
Cc1cc2c(Nc3ccc(O)cc3)ncnc2s1	-	-	?	-	-	-
COC(=O)c1ccc(N2CCN(c3ccccc3)CC2)c(N)c1	.	.	-	-	16	-
O=C(COC(=O)c1cc(-c2ccccc2)nc2c(Cl)cccc12)c1ccc(F)cc1	-	-	-	-	.	.
O=C(Nc1ccc2c(c1)OCO2)C1CCCN(S(=O)(=O)c2cccs2)C1 (configuration not stated)	-	-	.	-	-	-
O=C(Nc1ccc(F)cc1F)c1ccc2c(O)c(S(=O)(=O)c3ccc(Cl)cc3)c(=O)[nH]c2c1	.	-	-	-	.	.
O=C(CCOc1ccccc1)Nc1ccc([N+](=O)[O-])cc1	-	-	-	-	-	37
CCC(=O)Nc1ccc(C(=O)c2ccccc2)cc1	-	-	.	-	20	-
O=C(CSc1ccccc1)Nc1ccc2sccc2c1	.	.	.	.	45	45
COc1cc(NC(=O)C(C)C)ccc1NC(=O)c1ccco1	-	-	-	-	58.3	-
O=C(c1ccc2c(=O)n3c(nc2c1)CCCCC3)N1CCN(c2ccc([N+](=O)[O-])cc2)CC1	.	.	.	.	-	-
CN(C(=O)c1ccncc1)C1CCCCC1	-	-	-	-	-	-
SMILES	MARV entry inh	Lassa entry inh	VACV mCherry inh	VACV Venus inh	Cycloheximide cs	Shiga toxin inh
CN(C)c1ccc(/C=C2\NC(=O)NC2=O)cc1	.	.	-	-	.	.
O=C(Nc1ccc(Cl)cn1)c1ccc2c(Cl)c3c(nc2c1)CCC3	.	.	.	.	34.5	64.0
CC(C)NC(=O)c1ccc(N2CCOCC2)nc1	-	-	-	-	-	-
COc1ccccc1N1C(=O)C2C(C(=O)c3ccccc3)=NN(c3ccccc3OC)C2C1=O (configuration not stated)	-	-	-	-	-	-
CCOC(=O)c1sc(NC(=S)NC(=O)c2ccccc2)nc1C	.	.	.	.	42	165
C/C(CC(=O)Nc1ccc(C)c(Cl)c1)=N\NC(=O)Cc1cccs1	-	-	-	-	17	-
COc1ccc(Cc2nc(-c3cccs3)no2)cc1	.	.	.	.	32.8	69.8
COc1ccc(S(=O)(=O)N2CCN(C(=O)c3ccc(C)o3)CC2)cc1	?	-	-	-	-	-
